Results on 10 molecules are retold here after the supplement of paper PMC10105736.

Holding throughout (experiment): MAPPIT interaction score (arbitrary units); higher = stronger binary interaction signal, active = hit call of the paper
One experiment has as its target PIG-C. The settings on record: MAPPIT configuration: N-C; pair source set: screen_3.
For a further experiment, the target named is PGRP-LE. The settings on record: MAPPIT configuration: N-N; pair source set: Curagen_low_conf.
The target in a further experiment is Tsp96F. The following applies: MAPPIT configuration: N-C; pair source set: screen_4.
Another experiment has as its target Past1. The settings on record: MAPPIT configuration: N-N; pair source set: Lit-BM-16.
Another experiment addresses Rm62. The settings on record: MAPPIT configuration: N-N; pair source set: Curagen_high_conf.
The target in the next experiment is ktub. The following applies: MAPPIT configuration: N-N; pair source set: Curagen_high_conf.
Another experiment deals with mira. The following applies: pair source set: Lit-BM-16.
The next experiment deals with Pc. The settings on record: pair source set: Lit-BM-16.
A further experiment has as its target Pex14. The settings on record: MAPPIT configuration: N-C; pair source set: screen_3.
The target of a further experiment is Pdha. The following applies: pair source set: Lit-BM-16.
A further experiment deals with Pgd. The following applies: MAPPIT configuration: N-N; pair source set: DPIM.
A further experiment concerns the target qua. The following applies: MAPPIT configuration: N-N; pair source set: DPIM.
The target in a further experiment is Pbgd. The following applies: pair source set: RRS.
In the next experiment the target is ScpX. The settings on record: MAPPIT configuration: N-N; pair source set: Curagen_high_conf.
In a further experiment the target is Pak3. The settings on record: MAPPIT configuration: N-C; pair source set: RRS.
A further experiment addresses PGRP-LC. The settings on record: pair source set: Lit-BM-16.

± gives the standard deviation of the averaged measurements.
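Note: HEK293T cells with Epo stimulation, STAT-responsive firefly luciferase reporter, fold induction versus unstimulated cells divided by the larger fold induction of two negative controls lacking either bait or prey.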

B1: wat (protein)
chain: MDDPKIMNIMNGMKSLEDHCQLISDVKDESPMQMFYKDKGVFLTGGTGFFGKIIIEKLLRVTEVGQIYLLIRTKKGKDAFARIEDLFNDPVFAKMKQVNPKYRCQITIISGDCSLPGLGISADERETIMENVNIVLHSAATVRFDEKLKMAIAINVHGTKEIIKLAKEIVNLKALVHVSTAFAHCNMRHIQERFYSGTMSGENAFKLSECLDEHTLNTLTPTIIKGYPNTYTFTKVLAENVVQQSAQNLPVTIFRPGIVITTYREPVTGWIDNMYGPCGVIVGIGSGVLRVFTGDMDNKAHIVPVDMCVNALLASAWDIARNKYETPPIYNYVPDAENMVTWRRYMEDGFEYGCDIPMRKSIWYPRFTIVPHMWQYHILCFLYHTLPALVMDAIMVIIGKKPRMMKIYRKIHKLSNVLKYFSSNEFRFDNDNVRKLTEKLDDRDKRLFAFDMRDLDWTNLFRVSLYGLRLYVVKDDPSNIPESIKRYERLKVLHYTTLAVFYALAAWALYALLKLFL
B1: the MAPPIT interaction score in the experiment with PIG-C is 1.02 (inactive).

B2: CG9588 (protein)
chain: MAAGTTTKERLERLINAKKQLEAQINRNGQILAANDNVGMSGPLVDAEGFPRNDIDVYQVRLARQTIICLQNDHKELMNQIQTLLNQYHSEIATTDPELVNRASALDLDSDRSPGGANITDLAPARAIVVVNLVSPDSPAERAGLCAGDAILRFGSINSGNFKGDLAQIGELVRNMQSQNVQLKVKRGEQQLDLILVPKTWSGRGLLGCNIVLPPEAMDH
As for B2, the MAPPIT interaction score with PGRP-LE is 0.614 (inactive).

B3: Vha16-1 (protein)
chain: MSSEVSSDNPIYGPFFGVMGAASAIIFSALGAAYGTAKSGTGIAAMSVMRPELIMKSIIPVVMAGIIAIYGLVVAVLIAGALEEPSKYSLYRGFIHLGAGLAVGFSGLAAGFAIGIVGDAGVRGTAQQPRLFVGMILILIFAEVLGLYGLIVAIYLYTK
As to B3, the figures for the MAPPIT interaction score with PIG-C and in the experiment with Tsp96F were 0.119 (inactive) and 0.231 (inactive), respectively.

B4: numb (protein)
chain: MGNSSSHTHEPLERGFTRGKFGDVKNGKSASFRFSKKSPKKMDRLRRSFRDSFRRRKDRVPESSKPHQWQADEEAVRSATCSFSVKYLGCVEVFESRGMQVCEEALKVLRQSRRRPVRGLLHVSGDGLRVVDDETKGLIVDQTIEKVSFCAPDRNHERGFSYICRDGTTRRWMCHGFLACKDSGERLSHAVGCAFAVCLERKQRRDKECGVTMTFDTKNSTFTRTGSFRQQTLTERLAMATVGTNERSVDGPGSAMPGPPAATVKPFNPFAIERPHATPNMLERQSSFRLSTIGSQSPFKRQMSLRINDLPSNADRQRAFLTAAAGNPMQTPLRSVSPIAEVSPAKSAGADPLSAAAVAADSVSQLCQELSQGLSLLTQTDALLAAGEDLNFNNNRSINQNIIAAEKQVQHVHSYAPPTAQVTPRVASTTPTYQTLHSQSPSRSEQSIETSTELPNAEQWLGHVVRSTSPAAPKRPTYLANVGRAQTLASGTGAAVGGGGPDDPFDAEWVANVAAAKQLSPDLPIPSTARSPLARHSTNPFISPPKAPAQSFQVQL
In the case of B4, the MAPPIT interaction score was 0.0235 (inactive) with Past1; -0.368 (inactive) with Rm62; -1.3 (inactive) with ktub; 1.17 (inactive) in the experiment with mira (MAPPIT configuration: N-C); -0.252 (inactive) in the experiment with mira (MAPPIT configuration: N-N).

B5: Psc (protein)
chain: MMTPESKAIQPAAATTKQTAEATATTTMAHTQQKSQLSTLAKTTTTTATNKAAKSVVSNANSSGNNSSKKLALSQSQKTTTTTTPPTTTTTTTAAAAAEATTNADKMQKQQQLKQQLFAACSIKVKSENTLATTANAALAAATTTTTTATPALATGKAAKTILENGIKKESTPPAVESVEASSSSSSSSSSSSSSSSSWPTTRRATSEDASSNGGASADEEKSEEDPTAAVAASSTATTTSDLATTSRPRPVLLTAVNPHIICHLCQGYLINATTIVECLHSFCHSCLINHLRKERFCPRCEMVINNAKPNIKSDTTLQAIVYKLVPGLYERELMRKRAFYKDRPEEAALATPEQRGDDTEHLIFSPSDDMSLSLEYAELGELKTDSEPELVDTLRPRYLQCPAMCRVSHLKKFVYDKFEIDAQRFSIDIMYKVKTIVLLDYYTLMDIAYIYTWKRDAPMRFYYRVYESPQPLVKPAPRRVLPLKLEKQERENQEQQLAVEVASSKVEPVSLPEDQKAEASIKVEEQESTREIVKEVIKDVAATPPTETLKLVINRNMLDKREKSHSPQMSSKSSSKSSPCTPVSSPSEPNIKLKIDLSKQNSVTIIDMSDPERREIVKPLKPEKESRSKKKDKDGSPKSSSSSSSSSSGERKRKSPSPLTVPPLTIRTERIMSPSGVSTLSPRVTSGAFSEDPKSEFLKSFALKPIKVKVESPERTLNNRAITPPSPSVQQSASPKSKGNNLDDSILMKPPSCMPPKSIASSKRKSKEPVKAVSKKQKLSPPLPTVDFKIRLPVTNGNSSGTASPKIEKPLMPPPAKPPMLAPRKLQPSAQFAPPPSPIHHHAGVQMSAPGNRTPIAKRYQPILPKASRPNPFANIPNDVNRLLKDAGTEIKSIGGGSVENNSNAAQKPHLYGPKGESKMGPPALPATTPSQGNKNVGKQAGNLPMSAPPNKGNSSNNYLNLALFNSSKCKGKEAPPGCRTPMYTPNSPIYSPSSPQYVPSYNIPTMPTYKYTPKPTPNSGSGNGGSGSYLQNMLGGGNGGSLGGLFPSPPTKSDQNTNPAQGGGGSSSATQSGGNNGIVNNNIYMPNEDAPEKQQVKVKSLLNSCNINIPSSLSITISRDNGDSSSPNNGQHPKHKSPVNNYIEIVKLPDQPQDQVQAAKEAQKRQSPPAAVPGHLAAKLPPPPPSKAIPSPQHLVSRMTPPQLPKVATPPPPSSPRVITPPKTSPPANAAKVTPLKPVLTPTQVDKKTPSPEKRTAAQMGSHSPTASENKSPKGGPAGVANSTGGAQNGDPAAKKFRPILPRQNGMPELAPKLPTLAPFVGFNPLQNPAAGKKVPPSKKSPNAGAAAHQSGQQKLVNGGQSQPAQQKTSPPAQKNQQQVKKVSKNPTPPPPSLPAVGKMMPHPVMHSQNAPLSIASSASAAAVASGQLDLSNFLKENLRRVHAAQAAQAAQVAAAANQSNMMYNLAQMGHMTPAMYNYQQAYFREQLSRMQRVGNEVFNDYLQKLKTAAATGGGGPVEGELKPMLPTVTLPSPGATPPAASPKTSPLPAGKLTAAATAPQTKGNSSSGAANARQQTAATGNNGATVPAASLPPATKSK
In the case of B5, the MAPPIT interaction score was 1.11 (inactive) with Pc (MAPPIT configuration: N-C) and -0.137 (inactive) with Pc (MAPPIT configuration: N-N).

B6: CG42540 (protein)
chain: MPDSMMDMEHRDHQLHRQQQQSHHHQPPRLTASTSTFAPPAPAGSQSEERDRDRDRERDHHLHHHQSNNVASSPLPVTASIQLHQQQPQQQQQQQPLTQLQQPQLREREHHQQQQQQQQQMMQQPQQQQQMQQPQQQLPHSHHALMQQSQQQQAIHRAEARRADEEISDKASTCGKLLIFLSVALVIMTLPFSLFVCFKVVQEYERAVIFRLGRLMQGGAKGPGIFFILPCIDSYARVDLRTRTYDVPPQEVLTKDSVTVSVDAVVYYRVSNATVSIANVENAHHSTRLLAQTTLRNTMGTRHLHEILSERMTISGTMQVQLDEATDAWGIKVERVEIKDVRLPVQLQRAMAAEAEAAREARAKVIAAEGEQKASRALREASEVIGDSPAALQLRYLQTLNTISAEKNSTIVFPLPIDLITYFLKTNEATTQQNARAAAAAIGNTPPPLQLAPQQQMGQQQQPQYQQPQQQQQQYQPQQQQQQQQQQPQQQDQLYQQGQQISSAM
Regarding B6, in the experiment with Pex14, the MAPPIT interaction score is 2.47 (inactive).

B7: Pdhb (protein)
chain: MLRTRLIQAASSAQRAFSTSQKALAAKQMTVRDALNSALDDELARDDRVFILGEEVAQYDGAYKVSRGLWKKYGDKRVIDTPITEMGFAGIAVGAAMAGLRPVCEFMTWNFSMQAIDHIINSAAKTFYMSAGAVNVPIVFRGPNGAASGVAAQHSQCFAAWYAHCPGLKVLSPYDAEDARGLLKSAIRDPDPVVFLENELVYGTAFPVADNVADKDFLVPIGKAKVMRPGKDITLVAHSKAVETSLLAAAELAKKGIEAEVINLRSIRPLDTATIFASVRKTHHLVTVENGWPQHGVGAEICARIMEDQTFFELDAPVWRCAGVDVPMPYAKTLEAHALPRVQDLVEATLKVLGGKVGKAAAANK
For the molecule B7, the MAPPIT interaction score with Pdha (MAPPIT configuration: N-C) is 0.121 (inactive); in the experiment with Pdha (MAPPIT configuration: N-N), 0.456 (inactive); with Pgd, -0.835 (inactive); with qua, -0.463 (inactive).

B8: ref(2)P (protein)
chain: MPEKLLKITYQGAGPQKKINAYLRMPSQNYTILRREIELYLFQERQLPKCDVRTFWIDADKDEIEIVNQNDYEIFLAKCESNMHVQVAPLAPVEEPKATKQEGSSANAEAPSVDDPSNFTIHDAVECDGCGLAPLIGFRYKCVQCSNYDLCQKCELAHKHPEHLMLRMPTNNGPGMVDAWFTGPGLGRRSGRRSRGHCPFQETNQADPAGEPARDSRRERRQARRHAGVLTQFVEMMTNLPLNTTTATAPAEPQKPKAAEQTESPPQAEPTVTAEKAAESEAKPTEPKKVNTDQSVPRTEDPVTTPRSTQPTTPVINLDNISQIVPPEYMSAGIEILNNFSEMFSKIIDTTEGGDSGIFAPSTTPSAENKKPEEQGQSSGQSGASSANQSAVPSAAPSANQSNVPSANQSATPSISGSIPDAQLETEPLNPKPSETTTETEQERRRSDSLDPEWQLIDNAYSANNSNLINLDTTNPTAAPQEPVRDFGQLGELLRQHMNEEARVEQASANTQTAQVDTVSTSTSTTSVTTNSVGTSPAAPDDKRTVPVYHTDESINKSIHAMMAMGFSNEGAWLTQLLESVQGNISAALDVMNVSQNRN
For B8, the MAPPIT interaction score with Pbgd (MAPPIT configuration: N-C) was -0.0221 (inactive); with Pbgd (MAPPIT configuration: N-N), 0.0139 (inactive); with ScpX, 0.0182 (inactive).

B9: Cyp12e1 (protein)
chain: MLSTQWNANKQISRQIYQLCRGLAQKATAVNLEEAKPYADIPGPSKLQLIRAFLPGGLYKNLPVHEMFLDMNRQYGSIFRMPSVAGTDLVLTMNPQDYEVIFRNEGQYPYRRSFEVMDYFKRVHRREVFDGYDGLTSGNGPAWGKMRTAVNPILLQPRNAKLYMTNLVQVSDEFLERIRIIRDPVTQEMPDDFAVDIRHLVIESICSVALNTHLGLLGEQRNNKDIQKLVLALQDVVELGFQLDIMPAFWKYLPMPNFKKLMRSLDTITDFCYFHIGNALKRIEEDAKAGTLNEIGLETSLLEKLARFDRQTAVIIAMDLLFAGADPTLVTLGGILFSLSKSPDKQARLLEEIRGILPNKDSSLTIENMRNLPYLRACIKEGIRMYPIGPGTLRRMPHDVVLSGYRVVAGTDVGIAANYQMANMEQFVPKVREFIPERWLRDESNSHLVGETATPFMYLPFGFGPRSCAGKRIVDMMLEIAISRLVRNFKIGFDYPIENAFKAQFFVQPNIPFKFKFIERNE
Regarding B9, in the experiment with Pak3, the MAPPIT interaction score is 2.68 (inactive).

B10: PGRP-LC (protein)
chain: MPFSNETEMSQCSNAKRRVNDPLTGPKNCSTSSTDSGVILNDNVAAFRPEKETKDRGTGEGQFQSKSEEKTESKRISVEHTVNITTENVGKTSSPAVSIRSTTISVVSIDDNAIDSSSIDSDSEAEAEDYTVQKLGHQVTYPPNSSHLRDLNQGLTVISRHVAPGEAAVPPPNPLEAGIVAKQILNGNLAVATPTSPAGGATQGIGSIALTNSTDVTFGDKHFYEGPVTIQQFLIDNRDKWKPGEGPAGGQDNPAFNGGPSTNGSAPGSKHEDPAQTPPICPFLPNTVGRKAVTVTVVFVTLTFLLGIVLATTTNLFGKTLNQSKIRDDDDYRQNIPINSTIDLDNIGGGLILRFVERQQWLAQPPQKEIPDLELPVGLVIALPTNSENCSTQAICVLRVRLLQTYDIESSQKCDIAYNFLIGGDGNVYVGRGWNKMGAHMNNINYDSQSLSFAYIGSFKTIQPSAKQLSVTRLLLERGVKLGKIAPSYRFTASSKLMPSVTDFKADALYASFANWTHWS
With B10, the MAPPIT interaction score in the experiment with PGRP-LC (MAPPIT configuration: N-C) was -0.131 (inactive); with PGRP-LC (MAPPIT configuration: N-N), 2.43 ± 0.6.
